In experiment [1] the test system is Wnt5a (protein binding on small-molecule microarray). The experiment is described as follows: Wnt5a binders on small-molecule microarray, primary screen, biophysical, 635/667 nm fluorescence (AID 1142).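 Also: fluorescence read at 667 nm with signal to noise per printed feature.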 Particulars: 635 nm fluorescence, higher = more signal.
The nature of experiment [2]: cell viability in Huh7 cells, primary screen, cytotoxicity control for HCV replication inhibitor project, CellTiter-Glo luminescence, basal, 48 h (AID 1143).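 Also: Huh7 hepatoma cells carrying a hepatitis C replication reporter with no stimulus; test concentration not given here.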 Particulars: Huh7 HCV replicon, higher = more signal, called active from +8 up or from −8 down.
Experiment [3] can be described thus: P. aeruginosa biofilm formation inhibitors, primary screen, PAO1 strain, BacTiter-Glo luminescence, LB-PBS (AID 1144). Particulars: 12 h, higher = more signal.
Experiment [4] can be described thus: CREB reporter modulators without forskolin, primary screen, cell-based, PC12, CRE-LacZ reporter, unstimulated (AID 1145). Particulars: no forskolin, luminescence, 4.5 h, higher = more signal, called active from +8 up or from −8 down.
A short description of experiment [5]: CREB reporter modulators under forskolin, primary screen, cell-based, PC12, CRE-LacZ reporter, forskolin-stimulated (AID 1146).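 Also: PC12 cells with 6xCRE LacZ reporter stimulated by forskolin 10 µM; beta-galactosidase reporter signal reflecting CREB driven transcription.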 Particulars: luminescence, 4.5 h, higher = more signal, called active from +8 up or from −8 down.
The target of experiment [6] is Streptavidin (Streptomyces avidinii) (UniProt P22629). The experiment in a line: streptavidin binders on small-molecule microarray, primary screen, artefact control for SMM compound annotation, biophysical, 635/667 nm fluorescence (AID 1147).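 Also: signal reflects streptavidin binding to arrayed compounds as a control protein.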 Particulars: streptavidin binding, higher = more signal.
Experiment [7] in a line: small-molecule binders of probe aInhba, primary screen, biochemical, small-molecule microarray, 635/667 nm fluorescence (AID 1148).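 Also: score merges 667nm spot fluorescence with signal-to-noise for antibody binding to printed compounds.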 Conditions: higher = more signal.
Experiment [8] concerns the target Torsin-1A (Homo sapiens) (UniProt O14656). The experiment in a line: torsin A binders from cell lysate, primary screen, small-molecule microarray, wild-type, 635/667 nm (AID 1149). Particulars: COS7 hTOR1A-WT lysate, 635 nm fluorescence, higher = more signal.
Experiment [9] has the same target. The experiment is described as follows: small-molecule binders of mutant TOR1A in lysate, primary screen, cell lysate, small-molecule microarray, COS7 lysate, 635/667 nm fluorescence (AID 1150).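 Also: score pools 667 nm emission and signal to noise measuring lysate protein binding.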 Conditions: COS7 hTOR1A mutant lysate, 635 nm fluorescence, higher = more signal.
Experiment [10] concerns Sonic hedgehog protein (Shh). The experiment is described as follows: small-molecule binders of Shh protein, primary screen, biochemical, small-molecule microarray, 635/667 nm fluorescence (AID 1151).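 Also: Shh protein binding to compounds spotted on small-molecule microarray slides; score combines spot fluorescence intensity with signal-to-noise across triplicate slides.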 Conditions: small-molecule microarray binding, 635 nm fluorescence; higher = more signal.
Experiment [11] can be described thus: E. coli DRC41 culture turbidity changes, primary screen, E. coli filamentation inducer project, strain DRC41, OD650, 48 h (AID 1152).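 Also: E. coli MC1000 strain DRC41 lacking acrAB efflux pump and sulA.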 Conditions: E. coli DRC41 (acrAB sulA), higher = more signal, called active from +8 up or from −8 down.
Experiment [12] in a line: small-molecule binders of probe aLefty1, primary screen, biochemical, small-molecule microarray, 635/667 nm fluorescence (AID 1153).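 Also: score merges spot fluorescence with signal-to-noise ratio from the scanned slide images.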 Conditions: higher = more signal.
Experiment [13] is described as follows: PSAC antagonists in infected red cells, primary screen, cell-based, P. falciparum Indochina, OD700, 1 h (AID 1154). Particulars: P. falciparum Indochina infected RBC osmotic lysis, higher = more signal, called active from +8 up or from −8 down.
The nature of experiment [14]: PSAC antagonists in infected red cells, primary screen, cell-based, P. falciparum Indochina, OD700, 2 h (AID 1155).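 Also: lysis reports solute entry through the parasite surface anion channel PSAC; channel blockers reduce lysis of infected cells.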 Conditions: P. falciparum Indochina infected erythrocytes, osmotic lysis OD700; higher = more signal, called active from +8 up or from −8 down.
Experiment [15] is described as follows: osmotic lysis modulators in infected erythrocytes, primary screen, PSAC antagonist project, cell-based, P. falciparum Indochina, OD700, 3 h (AID 1156). Particulars: higher = more signal, called active from +8 up or from −8 down.
Experiment [16] in a line: PSAC antagonists in infected red cells, primary screen, cell-based, P. falciparum Indochina, OD700, 18 h (AID 1157). Particulars: P. falciparum Indochina infected erythrocytes, osmotic lysis OD700, 18 h; higher = more signal, called active from +8 up or from −8 down.
Experiment [17] is described as follows: modulators of S6 phosphorylation in cells, primary screen, cell-based, A549, cytoblot, luminescence, serum-stimulated (AID 1158).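 Also: serum-stimulated A549 lung adenocarcinoma cells; signal is phosphorylated S6 detected by cytoblot immunostaining with HRP secondary.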 Conditions: A549 phospho-S6 cytoblot, 5 h, higher = more signal.
Experiment [18] deals with NADPH oxidase 2 (Homo sapiens) (UniProt P04839). The experiment in a line: NOX2-dependent H2O2 signal modulators, primary screen, NOX inhibitor project, cell-based, HEK293-NOX2, PMA-stimulated, Amplex Red fluorescence (AID 1159). Also: test concentration not given here. Conditions: 45 min, higher = more signal, called active from +8 up or from −8 down.
The target of experiment [19] is NADPH oxidase 4 (Homo sapiens) (UniProt Q9NPH5). The experiment in a line: NOX4-dependent H2O2 signal modulators, primary screen, NOX inhibitor project, cell-based, HEK293-NOX4, tetracycline-induced, Amplex Red fluorescence (AID 1160). Particulars: 45 min, higher = more signal, called active from +8 up or from −8 down.
For experiment [20], the target named is NADPH oxidase 5 (Homo sapiens) (UniProt Q96PH1). The experiment in a line: NOX5-dependent H2O2 signal modulators, primary screen, NOX inhibitor project, cell-based, HEK293-NOX5, Amplex Red fluorescence (AID 1161). Conditions: HEK293-NOX5, ionomycin, 45 min, higher = more signal.

Structures are written as SMILES. The source made the active and inactive calls. Unless noted, no rule for the calls is given here.

NADPH oxidase 4 (Homo sapiens), sequence (Q9NPH5 whole entry, looked up): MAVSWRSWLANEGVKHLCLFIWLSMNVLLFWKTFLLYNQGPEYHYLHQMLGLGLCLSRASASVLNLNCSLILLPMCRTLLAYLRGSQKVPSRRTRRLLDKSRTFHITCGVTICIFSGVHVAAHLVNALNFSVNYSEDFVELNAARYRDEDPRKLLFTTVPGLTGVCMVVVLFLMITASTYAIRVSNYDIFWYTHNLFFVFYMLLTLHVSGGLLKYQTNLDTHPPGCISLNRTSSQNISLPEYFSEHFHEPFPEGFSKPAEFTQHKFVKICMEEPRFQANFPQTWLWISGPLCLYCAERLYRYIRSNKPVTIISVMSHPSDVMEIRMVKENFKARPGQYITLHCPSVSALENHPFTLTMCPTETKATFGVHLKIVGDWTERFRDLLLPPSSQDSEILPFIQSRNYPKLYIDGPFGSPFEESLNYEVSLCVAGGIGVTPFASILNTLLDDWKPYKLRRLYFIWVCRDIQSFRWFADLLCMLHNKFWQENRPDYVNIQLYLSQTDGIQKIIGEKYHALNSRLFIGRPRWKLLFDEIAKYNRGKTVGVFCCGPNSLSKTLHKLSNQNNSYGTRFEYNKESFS
Streptavidin (Streptomyces avidinii), sequence (P22629 whole entry, looked up): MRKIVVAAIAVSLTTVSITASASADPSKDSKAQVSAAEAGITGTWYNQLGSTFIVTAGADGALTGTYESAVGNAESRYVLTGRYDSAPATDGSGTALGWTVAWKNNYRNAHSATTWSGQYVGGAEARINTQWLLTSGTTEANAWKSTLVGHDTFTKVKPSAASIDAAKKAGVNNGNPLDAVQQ
NADPH oxidase 2 (Homo sapiens), sequence (P04839 whole entry, looked up): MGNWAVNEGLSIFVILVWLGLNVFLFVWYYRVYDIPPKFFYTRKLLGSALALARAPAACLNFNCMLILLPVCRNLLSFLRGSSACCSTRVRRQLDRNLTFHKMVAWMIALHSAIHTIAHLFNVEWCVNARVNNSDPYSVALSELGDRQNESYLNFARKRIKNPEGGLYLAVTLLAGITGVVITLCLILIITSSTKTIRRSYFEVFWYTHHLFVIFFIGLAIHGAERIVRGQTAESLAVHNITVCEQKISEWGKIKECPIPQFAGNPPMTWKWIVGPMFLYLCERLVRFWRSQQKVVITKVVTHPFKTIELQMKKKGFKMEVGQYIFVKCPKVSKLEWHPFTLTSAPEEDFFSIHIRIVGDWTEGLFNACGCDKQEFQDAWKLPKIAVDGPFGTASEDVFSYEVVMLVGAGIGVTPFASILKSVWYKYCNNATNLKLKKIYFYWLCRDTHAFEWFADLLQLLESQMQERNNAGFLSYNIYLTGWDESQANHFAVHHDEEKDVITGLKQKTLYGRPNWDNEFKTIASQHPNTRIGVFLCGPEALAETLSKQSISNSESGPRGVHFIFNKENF
NADPH oxidase 5 (Homo sapiens), sequence (Q96PH1 whole entry, looked up): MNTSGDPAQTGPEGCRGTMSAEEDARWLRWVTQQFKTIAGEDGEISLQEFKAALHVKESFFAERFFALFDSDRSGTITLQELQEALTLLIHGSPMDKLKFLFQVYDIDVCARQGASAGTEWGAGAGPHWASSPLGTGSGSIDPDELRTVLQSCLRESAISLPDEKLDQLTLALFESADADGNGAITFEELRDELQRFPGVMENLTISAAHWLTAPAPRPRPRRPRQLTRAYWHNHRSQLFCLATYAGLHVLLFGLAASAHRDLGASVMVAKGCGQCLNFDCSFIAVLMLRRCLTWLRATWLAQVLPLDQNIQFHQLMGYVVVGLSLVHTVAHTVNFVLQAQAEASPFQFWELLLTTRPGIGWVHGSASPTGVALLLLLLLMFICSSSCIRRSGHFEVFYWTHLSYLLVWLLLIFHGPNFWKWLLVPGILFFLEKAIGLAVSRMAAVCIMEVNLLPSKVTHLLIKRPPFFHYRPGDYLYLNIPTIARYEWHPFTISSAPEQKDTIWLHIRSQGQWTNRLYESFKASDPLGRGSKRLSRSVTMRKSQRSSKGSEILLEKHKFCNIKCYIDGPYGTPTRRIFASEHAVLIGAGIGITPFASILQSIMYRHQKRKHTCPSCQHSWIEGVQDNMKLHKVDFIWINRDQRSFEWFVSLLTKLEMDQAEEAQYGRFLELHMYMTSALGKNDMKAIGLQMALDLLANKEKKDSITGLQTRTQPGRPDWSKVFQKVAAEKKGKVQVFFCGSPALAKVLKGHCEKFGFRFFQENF
Torsin-1A (Homo sapiens), sequence (O14656 whole entry, looked up): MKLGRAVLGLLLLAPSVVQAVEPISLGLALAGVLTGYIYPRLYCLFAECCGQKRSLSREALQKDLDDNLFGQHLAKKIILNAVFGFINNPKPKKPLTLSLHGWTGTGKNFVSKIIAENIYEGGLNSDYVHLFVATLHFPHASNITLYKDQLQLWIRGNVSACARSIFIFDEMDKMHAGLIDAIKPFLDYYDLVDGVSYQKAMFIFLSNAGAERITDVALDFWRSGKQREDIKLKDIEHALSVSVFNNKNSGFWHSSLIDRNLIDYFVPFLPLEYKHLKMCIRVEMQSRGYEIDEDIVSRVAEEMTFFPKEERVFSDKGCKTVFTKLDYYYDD

With `CCCC(=O)N(CCc1c[nH]c2ccccc12)[C@@H]1CC(C(=O)NCCO)=C[C@H](Oc2c(I)cc(CO)cc2OC)[C@H]1O`, the composite z-score is -0.0727 in [1]; -0.268 in experiment [6]; -0.128 in experiment [7]; -0.24 with Torsin-1A (Homo sapiens) [8]; 0.0165 with Torsin-1A (Homo sapiens) [9]; -0.251 in [10]. This molecule also registered a composite z-score in [12] of -0.275. Besides, the z-score in [2] was -0.0737 (inactive); in experiment [3], -0.396 (inactive); in experiment [4] it was 0.486 (inactive); in experiment [5], -0.887 (inactive); in [11], 1.57 (inactive); in experiment [13] it was 13.2 (active). Moreover, the z-score in experiment [14] is 1.47 (inactive); in experiment [15], 2.04 (inactive); in experiment [16], 0.501 (inactive); in experiment [17], 0.968; in [18], -0.674 (inactive); in experiment [19], 1.07 (inactive). This molecule also showed a z-score in experiment [20] of 1.16.

For the molecule `C=C(CCCC)/C(=C/C[C@H](OC(=O)c1ccncc1)c1ccc(OCCO)cc1)c1cc(C(=O)OC)ccc1OC`, the composite z-score in experiment [1] worked out at 0.355; in experiment [6], 0.0399; in experiment [7], 0.0104; in the experiment with Torsin-1A (Homo sapiens) [8] it was 0.404; with Torsin-1A (Homo sapiens) [9], 0.102; in experiment [10] it was 1.96. The molecule also displayed a composite z-score in experiment [12] of -0.103. Moreover, the z-score in experiment [2] was -4.81 (inactive); in [3], 0.282 (inactive); in experiment [4], 5.11 (inactive); in [5], -0.366 (inactive); in experiment [11] it was 0.695 (inactive); in experiment [13], 20.9 (active). In addition, the z-score in experiment [14] was 1.88 (inactive); in [15], 2.24 (inactive); in experiment [16], -0.722 (inactive); in experiment [17] it was 0.769; in experiment [18], -1.96 (inactive); in experiment [19] it was -1.3 (inactive). The molecule further came in with a z-score in [20] of -2.54.

For the molecule `CC(C)(C)OC(=O)CC[C@]1(C(N)=O)N=C(c2ccc(OCCCO)cc2)O[C@H]1c1ccccc1`, the composite z-score is 0.836 in [1]; 0.679 in experiment [6]; 0.4 in experiment [7]; -0.037 with Torsin-1A (Homo sapiens) [8]; 0.941 in the experiment with Torsin-1A (Homo sapiens) [9]; -0.332 in [10]. The molecule further showed a composite z-score in experiment [12] of 0.762. In addition, the z-score is -0.408 (inactive) in experiment [2]; 0.304 (inactive) in experiment [3]; -0.585 (inactive) in experiment [4]; -0.121 (inactive) in experiment [5]; -0.179 (inactive) in experiment [11]; 6.16 (inactive) in experiment [13]. The z-score in [14] was -0.927 (inactive); in [15] it was -0.524 (inactive); in experiment [16] it was -0.367 (inactive); in [17], 0.0312; in experiment [18], 0.266 (inactive); in experiment [19] it was -1.12 (inactive). Further, the z-score in experiment [20] amounted to 0.814.

As to `C=CCNC(=O)[C@H]1[C@@H]2C(=O)O[C@@H](c3ccccc3)[C@@H](c3ccccc3)N2[C@@H](c2ccc(OCCO)cc2)[C@]12C(=O)Nc1ccc(C#CCC(C(=O)OC)C(=O)OC)cc12`, the composite z-score in experiment [1] amounted to 0.256; in experiment [6] it was 1.17; in experiment [7] it was 0.0816; with Torsin-1A (Homo sapiens) [8], 0.332; in the experiment with Torsin-1A (Homo sapiens) [9] it was 0.862; in [10] it was 0.984. The same molecule came in with a composite z-score in experiment [12] of 0.128. Moreover, the z-score in [2] is -1.19 (inactive); in [3] it was 0.626 (inactive); in experiment [4] it was -0.728 (inactive); in [5], 0.323 (inactive); in experiment [11], -0.283 (inactive); in [13] it was 3.01 (inactive). For the same molecule, the z-score was 0.664 (inactive) in experiment [14]; -0.291 (inactive) in [15]; 0.117 (inactive) in [16]; -0.602 in [17]; 1.48 (inactive) in experiment [18]; 1.21 (inactive) in experiment [19]. In experiment [20], this molecule gave a z-score of 0.45.

`COCCOC(=O)N1C(=O)[C@@]2(c3ccccc31)[C@H](C(=O)N1CCc3cc(OC)c(OC)cc3C1)[C@H]1C(=O)O[C@H](c3ccccc3)[C@H](c3ccccc3)N1[C@@H]2c1ccc(O)cc1`: the composite z-score in experiment [1] is 0.622; in experiment [6] it was 1.39; in experiment [7], -0.0889; with Torsin-1A (Homo sapiens) [8], 1.06; with Torsin-1A (Homo sapiens) [9], 1.31; in experiment [10] it was 1.96. This molecule also registered a composite z-score in experiment [12] of -0.0186. Besides, the z-score is -3.5 (inactive) in experiment [2]; -0.726 (inactive) in [3]; -0.0515 (inactive) in experiment [4]; 2.99 (inactive) in experiment [5]; 3.04 (inactive) in experiment [11]; 0.927 (inactive) in experiment [13]. The z-score in experiment [14] is -0.751 (inactive); in experiment [15], -0.965 (inactive); in [16], -1.93 (inactive); in experiment [17] it was 2.38; in [18], 0.571 (inactive); in [19], 0.549 (inactive). The molecule further gave a z-score in [20] of 1.2.

These data come from PubChem BioAssay.
